Experimental data: PubChem BioAssay (NCATS)
Inconclusive results are not listed. The source made the active and inactive calls. Calls come from the whole dose curve; as a rule, active = well fitted curve in the direction sought with a large enough effect; inconclusive = small, poorly fitted or top-dose-only effect, or another doubt; inactive = no such curve, though single readings can be large; an effect the other way counts as inactive or inconclusive. Where a SMILES comes first, the peptide text is derived from it. [ ]: non-standard residue; d: D form. ξ: configuration not given here. ξTyr(βOH) = NC(C(=O)O)C(O)c1ccc(O)cc1

What was measured:
[1] = P-glycoprotein substrates identified in KB-8-5-11 adenocarcinoma cell line, qHTS therapeutic library screen (AID 1346987); conditions: KB-8-5-11 (P-gp overexpressing) viability, CellTiter-Glo, 72 h; series mostly up to 44.5 µM; note: nearly all actives have a fitted effect of over 65% in size
Summary of the method: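 Compounds are pinned in dose-response onto KB-8-5-11 cells (500 cells/well, colchicine-free medium) and left 72 h at 37 degree C. CellTiter-Glo luminescence then yields AC50 values.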

[2] = system: Zika virus NS2B-NS3 protease (unlinked complex); test: Primary screen GU Rhodamine qHTS for Zika virus inhibitors: Unlinked NS2B-NS3 protease assay (AID 1347159); conditions: Recombinant ZIKV NS2B-NS3 protease, Rhodamine110 substrate fluorescence; series mostly up to 107 µM; note: nearly all actives have a fitted effect of over 60% in size
Summary of the method: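 Buffer 10 mM Tris-HCl pH 8.0, 0.01% Tween 20. Unlinked protease 25 nM; compound preincubation 15 min, RT, protected from light. Substrate Rhod110, 1.5 microM; ~15% conversion in 15 min.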

[3] = system: Zika virus NS2B-NS3 protease (linked construct); test: Primary screen NINDS Rhodamine qHTS for Zika virus inhibitors (AID 1347160); conditions: purified NS2B-NS3 protease, Rhodamine110 substrate fluorescence; series mostly up to 33.1 µM; note: nearly all actives have a fitted effect of over 55% in size
Summary of the method: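 Aprotinin served as in-plate control. Conditions: 25 nM linked NS2B-NS3, pH 8.0 Tris buffer, titrated compounds, 15 min preincubation and 15 min reaction with 1.5 microM Rhod110 substrate at room temperature.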

Measured: Potency

C=C(C(=O)O)C1CC(O)C2(C)CCCC(C)(O)C2C1 (stereo not drawn)
inactive: all assays above

CC(C)C1NC(=O)CNC(=O)C2CCCN2C(=O)C(Cc2c[nH]c3ccccc23)NC(=O)CNC(=O)C(C(O)c2ccc(O)cc2)NC(=O)CNC1=O (stereo not drawn) (cyclo(G[ξTyr(βOH)]GWPGV); configuration not given here)
inactive: all assays above

C/C=C(/C)C(=O)OC1C2OC2C2(CO2)C2C3OC(=O)C(C)C3CCC12C (stereo not drawn)
inactive: all assays above

CC(C)C1C(OC(=O)/C=C/c2ccccc2)CC2(C)OC2CCC2(C)OC2C1O (stereo not drawn)
inactive: all assays above

CC(C)=C1C[C@@]2(C)C(=CC1=O)CC[C@@H](O)[C@@H]2C
inactive: all assays above

Cc1ccc(-c2c(-c3nn(C)c4ncnc(N5CC[C@H](N6CCCCC6)C5)c34)cnn2C)cc1
inactive: all assays above

Cc1cc(Cn2cnc3c2CC(C(=O)O)N(C(=O)C(c2ccccc2)c2ccccc2)C3)ccc1N(C)C (stereo not drawn)
inactive: all assays above

COC(=O)C1(O)C(OC(C)=O)CCC2C3(CC(c4ccoc4)OC3=O)C(C)=CCC21C(=O)OC (stereo not drawn)
inactive: all assays above

COc1cc2c(cc1OC)N1C(=O)C[C@@]34C=CC[N@+]5([O-])CC[C@H]2[C@H](CC3)[C@@]145
inactive: all assays above

CC(=O)C1CCC(=O)N1Cc1ccccc1 (stereo not drawn)
inactive: all assays above

CC(=O)O[C@H]1[C@H](OC(=O)C(C)C)[C@]2(C)OC3(CC[C@]2(C)[C@H]2CCC[C@]4(CO4)[C@]12C)COC(=O)C3 (stereo partly drawn)
inactive: all assays above
